From PubChem BioAssay (NCI)
This is part of a sample that, as a whole, favours compounds with a hit. Of some 83,000 tested, about 20% had one in any assay.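 Values shown are percent growth following 48 h exposure of cells in 96-well plates to a single concentration of compound; below 10 was considered active.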 A number with no mark means an inactive call. Active and inactive are the calls of the source.

Columns and labels:
Assay in all cases: NCI-60 one-dose screen, 48 h (100 = growth as untreated, 0 = no growth, -100 = all killed)
SK-MEL-2 melanoma = conditions: 10 µM unless noted
EKVX NSCLC = conditions: 10 µM unless noted
SN12C renal = conditions: 10 µM unless noted
UO-31 renal = conditions: 10 µM unless noted
TK-10 renal = conditions: 10 µM unless noted
ACHN renal = conditions: 10 µM unless noted
CAKI-1 renal = conditions: 10 µM unless noted
A498 renal = conditions: 10 µM unless noted
CCRF-CEM leukemia = conditions: 10 µM unless noted
SR leukemia = conditions: 10 µM unless noted
RPMI-8226 leukemia = conditions: 10 µM unless noted
OVCAR-8 ovarian = conditions: 10 µM unless noted
OVCAR-5 ovarian = conditions: 10 µM unless noted
OVCAR-4 ovarian = conditions: 10 µM
IGROV1 ovarian = conditions: 10 µM unless noted
OVCAR-3 ovarian = conditions: 10 µM unless noted
HS 578T breast = conditions: 10 µM unless noted
NCI/ADR-RES ovarian = conditions: 10 µM unless noted
MOLT-4 leukemia = conditions: 10 µM unless noted
SK-OV-3 ovarian = conditions: 10 µM unless noted

SMILES | growth (SK-MEL-2 melanoma) | growth (EKVX NSCLC) | growth (SN12C renal) | growth (UO-31 renal) | growth (TK-10 renal) | growth (ACHN renal) | growth (CAKI-1 renal) | growth (A498 renal) | growth (CCRF-CEM leukemia) | growth (SR leukemia) | growth (RPMI-8226 leukemia) | growth (OVCAR-8 ovarian) | growth (OVCAR-5 ovarian) | growth (OVCAR-4 ovarian) | growth (IGROV1 ovarian) | growth (OVCAR-3 ovarian) | growth (HS 578T breast) | growth (NCI/ADR-RES ovarian) | growth (MOLT-4 leukemia) | growth (SK-OV-3 ovarian)
CC(C)(C)c1cc(C(=O)Nc2cc3ccccc3cc2C(=O)NCCN)cc(C(C)(C)C)c1 | -48.8% (active) | -72.9% (active) | -64.8% (active) | -85.6% (active) | -85.9% (active) | -92.3% (active) | -84.4% (active) | -90.7% (active) | -49.6% (active) | -58.9% (active) | -47.8% (active) | -37.1% (active) | -58.4% (active) | -81.6% (active) | -55% (active) | -96% (active) | -36.6% (active) | -62.3% (active) |  | 
CO[C@H]1CC[C@@]2(C)C(=CC[C@H]3[C@@H]4C[C@H](O)C[C@@]4(C)CC[C@@H]32)C1 | 67.2% | 76.4% | 64.8% | 66.1% | 58.9% | 69.6% | 42.8% | 55.8% | 19.3% |  | 54.5% | 82.5% | 102% |  | 53.8% | 28.7% | 60.8% | 39.1% | 33.5% | 39.1%
Fc1ccc(NC(=S)c2ccccc2)cc1 | 98.3% | 97.5% | 103% | 88.9% | 94.5% | 102% | 89.8% | 72.8% | 94.6% | 102% | 89% | 102% | 94.5% | 100% | 106% |  | 101% | 108% |  | 117%
O=C(O)c1ccccc1C(F)(F)F | 112% | 93.2% | 90.9% | 95.3% | 111% | 92.6% | 87.8% | 74.5% | 108% |  | 59% | 105% | 97.2% |  |  | 97.9% | 89.7% | 80.8% | 97.1% | 93.1%
O=[N+]([O-])c1cc([N+](=O)[O-])c(C(F)(F)F)cc1NN=C(c1ccc(O)cc1)c1ccc(O)cc1 | -80.3% (active) | 92.7% | 79.7% | -79.4% (active) | 123% | 12.8% | 98% | 103% | 112% | 66.1% | 76.4% | -49.9% (active) | -6.51% (active) | 81.3% |  | 96.3% | 108% | -19.9% (active) |  | -23.1% (active)
CC(C)CCSc1nc(N)nc2nc[nH]c12 | 109% | 109% | 92.8% | 86.1% | 154% | 91.5% | 108% | 116% | 102% | 89.8% | 94.6% | 94.1% | 107% | 112% | 79.9% | 103% | 122% | 104% |  | 
COc1cc(NCc2cn(-c3ccc(C(=O)O)cc3)nc2-c2ccc(C(=O)O)cc2)cc(OC)c1OC | 102% | 93.1% | 94.7% | 88.9% | 91.6% | 102% | 87.9% | 66% | -17.9% (active) | 114% | 93.2% | 101% | 94.8% | 94.4% | 97.1% | 106% |  | 107% |  | 
CCN1c2ccccc2C(Cl)(c2ccc(N(C)C)cc2)c2ccccc21 | 81.5% | 69.1% | 46.1% | 57.6% | 62.8% | 72.7% | 62.9% | 135% | 17% | 22.6% | -28.8% (active) | 17.9% | 107% | 75.2% | -20.3% (active) | 23.2% | 102% | 85.8% |  | 
CCc1cccc(Cl)c1 | 118% | 105% | 90.6% | 85.3% | 107% | 98.9% | 108% | 120% | 88.2% | 103% | 101% | 104% | 105% |  | 100% | 110% | 118% | 103% |  | 107%
C#CCC(C(=O)OCC)C(=O)OCC | 107% | 95.1% | 109% | 85% | 98.7% | 102% | 93.6% | 94.6% | 104% | 99.9% | 102% | 105% | 94.9% | 128% | 117% | 103% |  | 105% |  | 99.5%
Cn1cc(-c2nnc(-c3ccccc3)s2)c2cc(Br)cnc21 | 100% | 62.6% | 90.1% | 61.5% | 88.2% | 66.7% | 53% | 60.2% | -12.6% (active) | 90.7% | 85.8% | 94.4% | 94.9% | 68% | 43.7% | 84.5% | 79.9% | 90.4% |  | 
Cc1nc(-c2ccccc2)sc1CC#N | 112% | 101% | 103% | 106% | 79.4% | 102% | 97.6% | 85.6% | 102% | 91.6% | 109% | 108% | 105% | 113% | 102% | 116% |  | 109% |  | 108%
O=C1/C(=C\c2cccn2Cc2ccccc2)c2ccccc2N1c1c(Cl)cccc1Cl | 45.7% | 38.8% | 87.3% | 50.2% | 22.9% | 53.7% | 55.8% | 72.9% | 92.9% | 90.6% | 60.2% | 90.8% | 38.7% | -2.5% (active) | 28.2% | 7.01% (active) | 83.2% | 70.9% |  | 
CCCCCC1CCCCN1C(=O)OCCCC (stereo not given) | 102% | 89.1% | 73.3% | 84.3% | 95.6% | 104% | 79.7% | 88.1% | 84.6% |  | 73.2% | 106% | 101% | 103% |  | 104% | 122% | 91.8% |  | 105%
CC(C)C1=NOC(=O)C1=Cc1cn(-c2ccccc2)nc1-c1ccccc1 | 99.2% | 99.3% | 79.2% | 70.2% | 82.3% | 84.5% | 57.7% | 93.6% | 8.48% (active) | -26.9% (active) | -16.2% (active) | 59.8% | 102% |  | 67.5% | 88.4% |  | 94.6% |  | 112%
O=C(Nc1ccc(CN2CCOCC2)c(C(F)(F)F)c1)c1nc2ccc3[nH]ncc3c2c2c1CCCC2 | 103% | 87.3% | 94.4% | 73% | 104% | 91.5% | 80.9% | 113% | 84.8% | 95.8% | 83.3% | 93.5% | 104% | 91% |  | 102% | 95.7% | 96.3% |  | 
CCNc1cc2c(cc1Br)-c1ccccc1C2=O | 98% | 71.5% | 94.5% | 55.1% | 104% | 98.2% | 74.5% | 93.4% | 97.2% | 91.6% | 100% | 90.1% | 115% | 92.5% | 82% | 91.8% | 96.8% | 96% |  | 90.4%
COC(=O)c1c(C)[nH]c(/C=C2\N=C(c3ccc[nH]3)C=C2OC)c1C | -72.8% (active) | -31.8% (active) | 16.9% | -72.6% (active) | 0.549% (active) | -69.1% (active) | -25% (active) | 0.235% (active) | 15.2% |  | -16.1% (active) | -7.15% (active) | 0.695% (active) |  | -8.84% (active) | -40.6% (active) | -27.4% (active) | 13.3% | 1.37% (active) | 48.4%
